Measured values published in publication PMC7862700, “An all-to-all approach to the identification of sequence-specific readers for epigenetic DNA modifications on cytosine”.

Legend:
Assay in all cases: DAPPL (digital affinity profiling via proximity ligation, sequencing); 10 mM Tris-HCl pH 7.5, 50 mM NaCl, 1 mM DTT, 4% glycerol, room temperature, 30 min; GST-TFs on glutathione beads, 16-mer random dsDNA library, 0.1% formaldehyde crosslink after washing; high values mean tight binding
Conditions in all cases: protein: recombinant; tags: N-terminal GST; dsDNA, one strand shown
SPDEF = biological target: T1, SPDEF (Homo sapiens, UniProt O95238 1-335)
T1 sequence: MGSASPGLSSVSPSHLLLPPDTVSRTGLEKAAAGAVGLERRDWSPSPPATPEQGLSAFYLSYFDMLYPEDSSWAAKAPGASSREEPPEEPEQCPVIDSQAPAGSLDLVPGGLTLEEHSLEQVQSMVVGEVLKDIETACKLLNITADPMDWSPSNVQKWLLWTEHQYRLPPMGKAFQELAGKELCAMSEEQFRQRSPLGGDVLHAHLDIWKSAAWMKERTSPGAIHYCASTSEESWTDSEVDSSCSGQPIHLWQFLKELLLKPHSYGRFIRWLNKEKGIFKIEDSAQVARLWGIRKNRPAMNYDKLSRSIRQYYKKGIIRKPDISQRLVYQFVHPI
How it was run: (§1)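 Yeast served to express human transcription factors as GST fusions, which were then captured on glutathione beads and labelled with DNA barcodes. Pooled with a tag-only sample, they were incubated with 200 nmole of a 16-mer random double-stranded DNA library for 30 min at room temperature in Tris/NaCl/DTT/glycerol buffer, washed, crosslinked with 0.1% formaldehyde, ligated by proximity, amplified by PCR and sequenced. Dividing each hexamer's read frequency for a factor by its frequency for the tag-only sample gives the binding signal.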

GABPA = biological target: T2, GABPA (Homo sapiens, UniProt Q06546 1-454)
T2 sequence: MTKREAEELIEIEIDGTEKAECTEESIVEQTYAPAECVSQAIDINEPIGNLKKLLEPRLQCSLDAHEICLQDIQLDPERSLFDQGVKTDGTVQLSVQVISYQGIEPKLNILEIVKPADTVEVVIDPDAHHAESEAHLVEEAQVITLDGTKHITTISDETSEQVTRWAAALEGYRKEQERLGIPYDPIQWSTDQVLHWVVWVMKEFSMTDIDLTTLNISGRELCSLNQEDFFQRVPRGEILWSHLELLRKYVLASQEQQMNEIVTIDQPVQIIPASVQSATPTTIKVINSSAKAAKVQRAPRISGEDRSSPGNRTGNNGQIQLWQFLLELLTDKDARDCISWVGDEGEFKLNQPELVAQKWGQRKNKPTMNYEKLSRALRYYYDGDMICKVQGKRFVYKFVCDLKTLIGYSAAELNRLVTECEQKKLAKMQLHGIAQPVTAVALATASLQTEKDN
How it was run: as §1

ELF1 = ELF1 (Homo sapiens, UniProt P32519 1-619)
ELF1, sequence (P32519 whole entry): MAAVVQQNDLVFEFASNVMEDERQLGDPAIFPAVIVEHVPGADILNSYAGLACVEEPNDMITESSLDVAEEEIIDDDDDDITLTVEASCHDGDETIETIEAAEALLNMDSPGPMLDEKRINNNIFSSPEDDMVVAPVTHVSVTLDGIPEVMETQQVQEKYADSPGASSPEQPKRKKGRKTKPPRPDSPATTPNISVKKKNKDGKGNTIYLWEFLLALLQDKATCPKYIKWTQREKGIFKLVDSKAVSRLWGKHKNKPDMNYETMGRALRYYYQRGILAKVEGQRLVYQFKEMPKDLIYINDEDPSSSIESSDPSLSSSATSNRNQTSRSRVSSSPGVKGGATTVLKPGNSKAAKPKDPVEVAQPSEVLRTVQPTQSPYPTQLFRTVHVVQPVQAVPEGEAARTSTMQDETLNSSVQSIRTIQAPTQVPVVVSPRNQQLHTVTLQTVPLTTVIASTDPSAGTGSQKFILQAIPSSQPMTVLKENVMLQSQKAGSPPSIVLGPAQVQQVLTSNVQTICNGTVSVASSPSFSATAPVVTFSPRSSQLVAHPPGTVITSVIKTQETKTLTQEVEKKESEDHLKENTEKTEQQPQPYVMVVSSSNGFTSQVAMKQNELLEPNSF
How it was run: as §1

FEV = biological target: T3, FEV (Homo sapiens, UniProt Q99581 1-238)
T3 sequence: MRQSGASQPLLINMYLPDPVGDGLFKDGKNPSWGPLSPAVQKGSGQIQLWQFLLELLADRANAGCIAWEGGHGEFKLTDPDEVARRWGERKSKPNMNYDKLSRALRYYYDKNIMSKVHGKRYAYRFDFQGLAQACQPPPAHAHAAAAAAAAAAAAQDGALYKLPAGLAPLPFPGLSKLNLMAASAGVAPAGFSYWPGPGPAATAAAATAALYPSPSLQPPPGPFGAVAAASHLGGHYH
How it was run: as §1

ETV3 = biological target: T4, ETV3 (Homo sapiens, UniProt P41162-2 1-143)
T4 sequence: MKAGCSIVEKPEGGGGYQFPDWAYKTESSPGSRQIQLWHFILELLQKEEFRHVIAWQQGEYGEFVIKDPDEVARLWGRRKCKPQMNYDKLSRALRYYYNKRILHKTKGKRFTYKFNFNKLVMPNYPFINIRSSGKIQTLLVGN
How it was run: as §1

ERF = biological target: T5, ERF (Homo sapiens, UniProt P50548 1-548)
T5 sequence: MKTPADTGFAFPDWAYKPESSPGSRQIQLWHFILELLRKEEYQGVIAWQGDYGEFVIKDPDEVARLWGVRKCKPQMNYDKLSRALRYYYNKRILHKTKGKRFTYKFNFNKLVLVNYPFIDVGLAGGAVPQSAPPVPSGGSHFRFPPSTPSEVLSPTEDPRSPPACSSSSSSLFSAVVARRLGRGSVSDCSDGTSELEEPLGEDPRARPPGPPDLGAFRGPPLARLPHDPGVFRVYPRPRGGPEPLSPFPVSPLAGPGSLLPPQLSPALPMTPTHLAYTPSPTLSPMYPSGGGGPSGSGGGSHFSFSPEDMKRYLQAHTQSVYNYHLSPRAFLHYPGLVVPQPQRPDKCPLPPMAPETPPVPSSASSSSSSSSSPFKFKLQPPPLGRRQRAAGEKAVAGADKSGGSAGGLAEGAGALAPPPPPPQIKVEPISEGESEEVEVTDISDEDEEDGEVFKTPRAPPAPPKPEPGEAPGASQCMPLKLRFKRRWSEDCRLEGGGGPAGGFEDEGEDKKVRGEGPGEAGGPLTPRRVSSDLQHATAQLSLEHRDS
How it was run: as §1

EHF = biological target: T6, EHF (Homo sapiens, UniProt Q9NZC4 1-300)
T6 sequence: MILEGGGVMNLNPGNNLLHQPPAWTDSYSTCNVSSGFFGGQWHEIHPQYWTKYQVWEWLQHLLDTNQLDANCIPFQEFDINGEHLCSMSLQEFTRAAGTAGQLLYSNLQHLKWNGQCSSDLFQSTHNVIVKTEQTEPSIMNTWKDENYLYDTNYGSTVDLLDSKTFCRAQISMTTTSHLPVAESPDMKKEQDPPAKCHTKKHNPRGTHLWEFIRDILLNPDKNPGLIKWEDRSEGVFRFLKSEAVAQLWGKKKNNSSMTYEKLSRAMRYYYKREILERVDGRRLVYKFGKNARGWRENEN
How it was run: as §1

ETV3L = biological target: T7, ETV3L (Homo sapiens, UniProt Q6ZN32 1-361)
T7 sequence: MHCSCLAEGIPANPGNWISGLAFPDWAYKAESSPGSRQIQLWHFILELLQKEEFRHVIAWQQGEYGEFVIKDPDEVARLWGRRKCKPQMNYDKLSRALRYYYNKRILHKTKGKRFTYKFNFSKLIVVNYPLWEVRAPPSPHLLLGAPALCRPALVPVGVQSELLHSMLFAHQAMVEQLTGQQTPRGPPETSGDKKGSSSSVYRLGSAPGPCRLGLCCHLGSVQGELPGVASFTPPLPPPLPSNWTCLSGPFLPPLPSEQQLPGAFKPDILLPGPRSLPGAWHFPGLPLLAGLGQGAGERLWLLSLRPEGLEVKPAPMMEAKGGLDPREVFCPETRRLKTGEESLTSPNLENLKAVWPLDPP
How it was run: as §1

SPI1 = SPI1 (Homo sapiens, UniProt P17947 1-270)
How it was run: as §1

ETS2 = biological target: T8, ETS2 (Homo sapiens, UniProt P15036 1-469)
T8 sequence: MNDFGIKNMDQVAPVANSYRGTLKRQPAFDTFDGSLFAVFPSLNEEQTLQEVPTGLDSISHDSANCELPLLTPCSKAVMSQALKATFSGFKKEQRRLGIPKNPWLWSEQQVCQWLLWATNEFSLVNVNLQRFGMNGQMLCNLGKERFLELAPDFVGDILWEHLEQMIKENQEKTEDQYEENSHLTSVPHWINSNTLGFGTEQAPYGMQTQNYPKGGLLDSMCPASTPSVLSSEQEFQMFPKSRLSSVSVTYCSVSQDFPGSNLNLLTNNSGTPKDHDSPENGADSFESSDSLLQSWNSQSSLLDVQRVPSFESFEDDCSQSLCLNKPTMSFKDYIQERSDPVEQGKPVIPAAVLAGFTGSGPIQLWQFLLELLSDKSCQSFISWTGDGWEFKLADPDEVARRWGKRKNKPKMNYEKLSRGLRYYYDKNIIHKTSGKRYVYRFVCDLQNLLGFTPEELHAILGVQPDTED
How it was run: as §1

ELK3 = biological target: T9, ELK3 (Homo sapiens, UniProt P41970 1-407)
T9 sequence: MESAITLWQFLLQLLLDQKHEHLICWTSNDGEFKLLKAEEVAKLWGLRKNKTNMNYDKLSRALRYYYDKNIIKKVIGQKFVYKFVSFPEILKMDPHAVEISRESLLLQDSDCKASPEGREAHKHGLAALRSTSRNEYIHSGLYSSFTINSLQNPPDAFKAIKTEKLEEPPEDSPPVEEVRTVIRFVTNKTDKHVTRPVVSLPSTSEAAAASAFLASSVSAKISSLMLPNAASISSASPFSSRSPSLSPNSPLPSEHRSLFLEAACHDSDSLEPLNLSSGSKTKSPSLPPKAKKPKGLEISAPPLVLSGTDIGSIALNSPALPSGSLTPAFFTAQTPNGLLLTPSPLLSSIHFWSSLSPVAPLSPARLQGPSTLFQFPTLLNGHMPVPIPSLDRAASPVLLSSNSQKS
How it was run: as §1

ETV6 = ETV6 (Homo sapiens, UniProt P41212 1-452)
ETV6, sequence (P41212 whole entry): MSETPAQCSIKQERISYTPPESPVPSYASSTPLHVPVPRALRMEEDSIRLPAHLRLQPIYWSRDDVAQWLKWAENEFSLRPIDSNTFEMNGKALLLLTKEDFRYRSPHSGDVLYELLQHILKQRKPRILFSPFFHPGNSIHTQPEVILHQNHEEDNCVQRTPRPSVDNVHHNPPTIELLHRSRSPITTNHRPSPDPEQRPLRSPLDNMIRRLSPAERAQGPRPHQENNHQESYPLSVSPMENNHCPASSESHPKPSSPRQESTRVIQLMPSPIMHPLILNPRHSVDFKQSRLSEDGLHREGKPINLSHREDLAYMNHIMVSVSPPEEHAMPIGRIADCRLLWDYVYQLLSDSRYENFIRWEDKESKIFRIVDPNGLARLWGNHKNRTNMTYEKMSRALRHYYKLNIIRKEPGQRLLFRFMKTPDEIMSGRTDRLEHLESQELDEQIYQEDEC
How it was run: as §1

SPIB = SPIB (Homo sapiens, UniProt Q01892 1-262)
SPIB, sequence (Q01892 whole entry): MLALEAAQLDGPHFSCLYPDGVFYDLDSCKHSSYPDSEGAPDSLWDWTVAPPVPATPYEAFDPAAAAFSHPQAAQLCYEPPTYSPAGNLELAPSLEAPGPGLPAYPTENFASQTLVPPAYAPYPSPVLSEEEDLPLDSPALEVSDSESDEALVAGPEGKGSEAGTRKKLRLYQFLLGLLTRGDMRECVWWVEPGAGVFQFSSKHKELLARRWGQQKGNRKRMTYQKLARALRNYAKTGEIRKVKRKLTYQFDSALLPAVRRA
How it was run: as §1

Sequence: CGCATC
- binding signal (SPDEF): 1.02 fold enrichment (6-mer frequency, TF over GST control)

Sequence: CGCCGT
- binding signal (GABPA): 1.01 fold enrichment (6-mer frequency, TF over GST control)

Sequence: TGTAGT
- binding signal (SPDEF): 1.03 fold enrichment (6-mer frequency, TF over GST control)

Sequence: AGGACT
- binding signal (GABPA): 1.05 fold enrichment (6-mer frequency, TF over GST control)
- binding signal (ELF1): 1 fold enrichment (6-mer frequency, TF over GST control)
- binding signal (FEV): 1.01 fold enrichment (6-mer frequency, TF over GST control)
- binding signal (ETV3): 1.06 fold enrichment (6-mer frequency, TF over GST control)

Sequence: GACGAA
- binding signal (ERF): 1.01 fold enrichment (6-mer frequency, TF over GST control)

Sequence: GCTGTC
- binding signal (EHF): 1 fold enrichment (6-mer frequency, TF over GST control)
- binding signal (ERF): 1.03 fold enrichment (6-mer frequency, TF over GST control)

Sequence: GACCCT
- binding signal (ERF): 1.05 fold enrichment (6-mer frequency, TF over GST control)

Sequence: TCGCCA
- binding signal (GABPA): 1 fold enrichment (6-mer frequency, TF over GST control)
- binding signal (ETV3L): 1.01 fold enrichment (6-mer frequency, TF over GST control)

Sequence: AGTTCA
- binding signal (SPI1): 1.01 fold enrichment (6-mer frequency, TF over GST control)
- binding signal (ETV3L): 1.04 fold enrichment (6-mer frequency, TF over GST control)
- binding signal (ETS2): 1 fold enrichment (6-mer frequency, TF over GST control)

Sequence: GGGTCT
- binding signal (SPDEF): 1.01 fold enrichment (6-mer frequency, TF over GST control)

Sequence: GCGCTA
- binding signal (ELK3): 1.13 fold enrichment (6-mer frequency, TF over GST control)
- binding signal (ERF): 1.05 fold enrichment (6-mer frequency, TF over GST control)
- binding signal (ETV6): 1 fold enrichment (6-mer frequency, TF over GST control)

Sequence: GGGTCC
- binding signal (SPDEF): 1 fold enrichment (6-mer frequency, TF over GST control)

Sequence: CAGTTT
- binding signal (SPIB): 1.03 fold enrichment (6-mer frequency, TF over GST control)
- binding signal (ELK3): 1.04 fold enrichment (6-mer frequency, TF over GST control)
- binding signal (ERF): 1.01 fold enrichment (6-mer frequency, TF over GST control)
